Data: PubChem BioAssay (NCI)
The panel holds about 83,000 compounds, 20% with a hit somewhere; the sample as a whole holds those more often.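 Percent growth is the endpoint: 0 to 100 indicates growth inhibition (40 means 60% inhibition), 0 means no net growth, and negative values indicate cell death.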 A number with no mark means an inactive call. The source made the active and inactive calls. The calls were made as follows: active = growth percent below 10; inactive = the rest.

Assays:
Assay in all cases: NCI-60 one-dose screen, 48 h (100 = growth as untreated, 0 = no growth, -100 = all killed)
Details in all cases: 10 µM unless noted
SK-MEL-2 melanoma = tested on: SK-MEL-2 melanoma
EKVX NSCLC = tested on: EKVX NSCLC
SN12C renal = tested on: SN12C renal
UO-31 renal = tested on: UO-31 renal
TK-10 renal = tested on: TK-10 renal
ACHN renal = tested on: ACHN renal
CAKI-1 renal = tested on: CAKI-1 renal
CCRF-CEM leukemia = tested on: CCRF-CEM leukemia
MOLT-4 leukemia = tested on: MOLT-4 leukemia
SR leukemia = tested on: SR leukemia
RPMI-8226 leukemia = tested on: RPMI-8226 leukemia
OVCAR-8 ovarian = tested on: OVCAR-8 ovarian
OVCAR-5 ovarian = tested on: OVCAR-5 ovarian
SK-OV-3 ovarian = tested on: SK-OV-3 ovarian
IGROV1 ovarian = tested on: IGROV1 ovarian
OVCAR-3 ovarian = tested on: OVCAR-3 ovarian
HS 578T breast = tested on: HS 578T breast
NCI/ADR-RES ovarian = tested on: NCI/ADR-RES ovarian
OVCAR-4 ovarian = tested on: OVCAR-4 ovarian

Structure (SMILES)	growth (SK-MEL-2 melanoma)	growth (EKVX NSCLC) [%]	growth (SN12C renal)	growth (UO-31 renal)	growth (TK-10 renal)	growth (ACHN renal)	growth (CAKI-1 renal) [%]	growth (CCRF-CEM leukemia)	growth (MOLT-4 leukemia)	growth (SR leukemia)	growth (RPMI-8226 leukemia)	growth (OVCAR-8 ovarian)	growth (OVCAR-5 ovarian)	growth (SK-OV-3 ovarian)	growth (IGROV1 ovarian)	growth (OVCAR-3 ovarian)	growth (HS 578T breast)	growth (NCI/ADR-RES ovarian)	growth (OVCAR-4 ovarian)
COc1ccc(C2=C(c3ccccc3)c3ccc(OC(C)=O)cc3OC2(C)C)cc1	94.9%	82.3	93%	90.6%	116%	76.3%	67.8	50.3%	4.69% (active)	41.2%	32%	125%	85.3%	116%	96.7%	85.1%	104%	77.2%	–
CC(=O)OC1CCC2(C)C(CCC3C4CC=C(C(C)=O)C4(C)OC(=O)CC32)C1 (centres undefined)	17.7%	87.2	57.8%	21.3%	-20.2% (active)	7.04% (active)	39.4	-27.5% (active)	-37.1% (active)	-48.4% (active)	-31.7% (active)	-20.4% (active)	75.1%	109%	61.5%	-36.2% (active)	75.1%	37.5%	–
N/C(=N\N=C\c1cc2ccccc2[nH]1)N/N=C/c1cc2ccccc2[nH]1	100%	79.7	89.9%	74.1%	116%	109%	87.3	84.4%	84.6%	6.87% (active)	88.2%	97.4%	109%	88.6%	64.4%	93.9%	90.3%	100%	–
COc1ccc(C(=O)/C=C/c2ccc(OCc3ccccc3)c(OC)c2)cc1OC	83.5%	54.7	61.1%	43.8%	48.4%	79.8%	55.5	17.4%	44.8%	11.2%	-3.1% (active)	–	–	91%	84.3%	10.3%	94.7%	36.4%	–
Cc1[nH]n(-c2cccc(Cl)c2)c(=O)c1/C=C1\C=Nc2ccc(Br)cc21	73.4%	41.1	3.46% (active)	-9.91% (active)	-51.3% (active)	11.6%	22.4	6.42% (active)	26.9%	–	14.1%	9.67% (active)	30.5%	-25% (active)	19.3%	-47.2% (active)	0.668% (active)	16.3%	-89.9% (active)
Cc1ccc(S(=O)(=O)Nc2ccc(Cl)cc2)cc1	135%	90.4	94.3%	82.1%	118%	99.8%	82.3	95.8%	105%	–	101%	102%	97.3%	112%	98.9%	115%	100%	91.9%	89.7%
CC(=O)O[C@]1(C(C)=O)CC[C@H]2[C@@H]3C=C(Cl)C4=CC(=O)CC[C@]4(C)[C@H]3CC[C@@]21C	98.6%	107	97.7%	93.8%	113%	108%	94.6	95.3%	84.9%	92.1%	92.7%	101%	–	107%	–	121%	–	99.6%	100%
CCc1c(Nc2ccc(C)cc2)nc(N)[nH]c1=O	98.1%	92.1	92.4%	85.8%	104%	103%	91.7	104%	101%	87.9%	103%	–	101%	114%	102%	119%	111%	106%	108%
O=C(Cc1ccc(/C=C/C(=O)c2ncc[nH]2)cc1)Nc1ccc(C(F)(F)F)cc1	100%	71.8	29.5%	-41.7% (active)	87.5%	56%	68.7	-9.03% (active)	6.36% (active)	0.627% (active)	-38.2% (active)	-2.81% (active)	–	73.3%	23.7%	1.88% (active)	36.1%	–	51.1%
COc1ccc(/C=N/NC(=O)c2cccc3cc[nH]c23)cc1O	52.3%	32.1	53.9%	60.4%	47.1%	57.9%	46.5	0.582% (active)	38.2%	–	-19.4% (active)	48.8%	87.8%	26.1%	36.4%	1.58% (active)	15.2%	-7.64% (active)	49.6%
Cc1cc(C)n(Nc2nc3ccccc3[nH]c2=O)c(=O)c1C#N	108%	88.2	89.8%	78.8%	111%	94.1%	89.9	109%	96.7%	82.5%	–	97.7%	99.7%	96.9%	94.8%	101%	92.7%	101%	93.4%
CC(=O)N1c2ccccc2NC2=C(C(=O)N(C)C2(C)C)C1C (centres undefined)	8.92% (active)	61.5	40.7%	82%	87.1%	97%	71.9	20.7%	33.3%	16.7%	12.6%	–	–	55.4%	39.6%	18.1%	20.4%	102%	–
CCNNC(=O)[C@@H]1[C@H](c2cc(OC)c(OC)c(OC)c2)c2cc3c(cc2[C@H](O)[C@H]1CO)OCO3	21.6%	44.8	24%	42%	41.6%	28.6%	29.3	14.6%	12.8%	–	32.8%	-13.3% (active)	33.6%	1.47% (active)	20.8%	-47.8% (active)	23.1%	-13.7% (active)	35.2%
Fc1ccc(-n2cc(COc3ncnc4sc5c(c34)CCCC5)nn2)cc1Cl	103%	94.1	98.7%	82.3%	113%	102%	92.7	89%	98.8%	93.5%	96%	96.7%	–	103%	91.9%	112%	104%	95.1%	99.7%
N#CSCC1CC(O)(c2ccccc2)C(c2ccccc2)C(c2ccc(F)cc2)O1 (centres undefined)	53.6%	14	-26.9% (active)	11.2%	0.365% (active)	25.2%	15.2	12.2%	-22% (active)	-3.15% (active)	12.4%	44.6%	–	80.2%	17.1%	-84.2% (active)	-11.2% (active)	35.3%	15.8%
CN1C2CCC1CN(c1cnc(C(=O)Nc3cc(F)cc4cccnc34)cn1)C2	109%	45.9	51.4%	28.3%	77.2%	24.4%	46.6	28.3%	21.1%	22.4%	44.5%	–	70.3%	81.9%	6.34% (active)	20.4%	54.6%	42.1%	8.7% (active)
COC(=O)N[C@H]1CCc2cc(OC)c(OC)c(OC)c2-c2ccc(SC)c(=O)cc21	12.5%	32.2	23.9%	44.5%	47%	24.9%	17	15.6%	9.69% (active)	3.05% (active)	–	9.33% (active)	9.44% (active)	24.6%	19.9%	-20.6% (active)	2.61% (active)	-22% (active)	39.8%
